Test results reported in PubChem BioAssay (NCATS).
Values joined by “and” are separate entries in the source; they are usually repeats but may differ in a detail not shown here. Identical values can stand only once. Records with an inconclusive call do not appear. A number with no mark means an inactive call. Active and inactive are the calls of the source. Calls follow the shape of the dose curve; as a rule, active = well fitted cell-killing curve with a large enough effect; inconclusive = small, poorly fitted or top-dose-only effect; inactive = flat fitted curve, though single readings scatter.

Assays:
[1] = Cellular viability qHTS for adrenocortical cancer (ACC) cell line SW-13 (AID 1963989); conditions: SW-13 ACC cells viability, CellTiter-Glo, 48 h; activity (max response): stronger effect = lower value; also: nearly all actives have a fitted effect of over 65% in size;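 as to activity (max response): cells grown in serum-free medium with ITS supplement; % is scaled to controls: 0 for no effect and ±100 for the full control effect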
Method in brief: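 Compound titrations (up to 46 uM final, in DMSO) were applied to SW-13 cells for 48 h at 37C/5% CO2. Reading used CellTiter-Glo after 20 min at room temperature; fitted curves yielded IC50 and efficacy.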

[2] = Cellular viability qHTS for adrenocortical cancer (ACC) cell line NCI-H295R (AID 1963990); also: nearly all actives have a fitted effect of over 60% in size
Method in brief: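 Readout: CellTiter-Glo luminescence, 20 min RT. Exposure: 48 h, 37C/5% CO2. Cells: NCI-H295R, ITS-DMEM serum-free. Range: up to 46 uM. Analysis: 4PL fit, IC50 plus efficacy.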
Potency is read from the fitted curve at half-maximal effect.

Row | SMILES | activity (max response) [1] | Potency [2] | Potency [1]
1 | O=C1NCN(c2ccccc2)C12CCN(CC1COc3ccccc3O1)CC2 (stereo not given) | -9.54% | inactive | 
2 | CC(=O)[O][Hg][c]1ccccc1 |  | 1.46 µM (active) | 1.3 µM (active)
3 | CC(C)[N+](C)(CCC(C(N)=O)(c1ccccc1)c1ccccc1)C(C)C | 1.8% | inactive | 
4 | CCCN(CCC)C(=O)Cc1c(-c2ccc(Cl)cc2)nc2ccc(Cl)cn12 | -9.21% | inactive | 
5 | O=c1c(C2CC(c3ccc(-c4ccc(Br)cc4)cc3)Cc3ccccc32)c(O)sc2ccccc12 (stereo not given) |  | 7.31 µM (active) | 5.8 µM (active)
6 | O=C(CBr)N1CC([N+](=O)[O-])([N+](=O)[O-])C1 | 7.48% | inactive | 
7 | CC1COC2(c3ccccc3Cl)c3cc(Cl)ccc3NC(=O)CN12 (stereo not given) | -14.7% | 23.1 µM (active) | 
8 | O=C(Nc1ccc(Br)cc1)c1cc(Br)cc(Br)c1O | -19.7% | 10.3 µM (active) | 
9 | CC(=O)[C@H]1CC[C@H]2[C@@H]3CC[C@H]4C[C@H](O)CC[C@]4(C)[C@H]3C(=O)C[C@]12C | 0.908% | inactive | 
10 | CN(C)CCc1c[nH]c2ccccc12 | -12.4% | inactive | 
11 | CCOC(=O)C(c1c(O)c2ccccc2oc1=O)c1c(O)c2ccccc2oc1=O | 16.4% | inactive | 
12 | CC(Cc1ccc2c(c1)OCO2)NO (stereo not given) | -5.75% | inactive | 
13 | COc1ccc2c(C(=O)c3ccc(Cl)cc3)c(C)n(CC(=O)O)c2c1 | 8.1% | inactive | 
14 | CC(C)(O)C(Cl)(Cl)Cl | 9.4% | inactive | 
15 | COc1cc(C)[nH]c(=O)c1CNC(=O)c1c(C)n([C@H](C)C2CCN(CC(F)(F)F)CC2)c2ccccc12 | 8.69% | inactive | 
16 | CCC1(CCC(C)C)C(=O)NC(=O)NC1=O | 0.531% | inactive | 
17 | CCC(=O)C(CCN(C)C)(c1ccccc1)c1ccccc1 | -1.08% | inactive | 
18 | COP(=S)(OC)SCN1C(=O)c2ccccc2C1=O | 6.58% | inactive | 
19 | CN1C[C@@H](NS(=O)(=O)N(C)C)C[C@@H]2c3cccc4c3c(cn4C)C[C@H]21 | -2.7% | inactive | 

Row | SMILES | activity (max response) [1] | Potency [2] | Potency [1]
20 | CC(C(O)c1ccccc1)N(C)C/C=C/c1ccccc1 (stereo not given) | -14.5% | inactive | 
21 | O=c1n(Cl)c(=O)n(Cl)c(=O)n1Cl | 8.14% | inactive | 
22 | CNC(=O)Oc1cccc2ccccc12 | -8.24% | inactive | 
23 | C[C@]12CC[C@H](O)CC1=CC[C@@H]1[C@@H]2CC[C@]2(C)C(=O)CC[C@@H]12 | 3.86% and -7.41% | inactive | 
24 | C=C(C)[C@H]1CN[C@H](C(=O)O)[C@H]1CC(=O)O | 7.33% | inactive | 
25 | Cc1c(Cl)c(=O)oc2cc(OP(=O)(OCCCl)OCCCl)ccc12 | -15.3% | inactive | 
26 | c1cc2ccc3cccc4ccc(c1)c2c34 | -9.29% | inactive | 
27 | Cc1ncc2n1-c1ccc(Cl)cc1C(c1ccccc1F)=NC2 | -18.8% | inactive | 
28 | CCN(CC)CCN1C(=O)CN=C(c2ccccc2F)c2cc(Cl)ccc21 | 2.24% | inactive | 
29 | C=C[C@H]1CN2CCC1C[C@@H]2[C@@H](O)c1ccnc2ccccc12 (stereo not given in full) | -20.5% | inactive | 
30 | C[C@]12CC[C@H]3[C@@H](CCC4=CC(=O)CC[C@@H]43)[C@@H]1CC[C@@H]2OC(=O)CCC1CCCCC1 | -4.2% | inactive | 
31 | N#CC(C#N)=Cc1ccc(O)c(O)c1 | 13.2% | inactive | 
32 | CC(C)(C)CC(C)(C)c1ccc(O)cc1 |  | 8.91 µM (active) and 13 µM (active) | 
33 | CC(CCc1ccccc1)NC(C)C(O)c1ccc(O)cc1 (stereo not given) | -14.3% | inactive | 
34 | CC(C)(NC(=O)O[C@@H]1CN2CCC1CC2)c1csc(-c2ccc(F)cc2)n1 |  | inactive | 
35 | COC(=O)c1cncn1C(C)c1ccccc1 (stereo not given) | -8.99% | inactive | 
36 | O=c1oc2ccccc2c(O)c1C(CC(O)c1ccc(-c2ccc(Br)cc2)cc1)c1ccccc1 (stereo not given) |  | 18.4 µM (active) | 
37 | CC(=O)O[C@@]12CO[C@@H]1C[C@H](O)[C@@]1(C)C(=O)[C@H](O)C3=C(C)[C@@H](O)C[C@@](O)([C@@H](OC(=O)c4ccccc4)[C@H]21)C3(C)C |  | inactive | 
